The values below come from PubChem BioAssay (NCATS).

Records with an inconclusive call do not appear. A call without a number means that no potency is given here. Activity calls are given as the source filed them. Calls follow the shape of the dose curve; as a rule, active = well fitted activation curve with a large enough effect; inconclusive = small, poorly fitted or top-dose-only effect; inactive = no such curve, though single readings can be large or run the other way.

Sequence of D(1A) dopamine receptor (Homo sapiens) (P21728 whole entry, looked up): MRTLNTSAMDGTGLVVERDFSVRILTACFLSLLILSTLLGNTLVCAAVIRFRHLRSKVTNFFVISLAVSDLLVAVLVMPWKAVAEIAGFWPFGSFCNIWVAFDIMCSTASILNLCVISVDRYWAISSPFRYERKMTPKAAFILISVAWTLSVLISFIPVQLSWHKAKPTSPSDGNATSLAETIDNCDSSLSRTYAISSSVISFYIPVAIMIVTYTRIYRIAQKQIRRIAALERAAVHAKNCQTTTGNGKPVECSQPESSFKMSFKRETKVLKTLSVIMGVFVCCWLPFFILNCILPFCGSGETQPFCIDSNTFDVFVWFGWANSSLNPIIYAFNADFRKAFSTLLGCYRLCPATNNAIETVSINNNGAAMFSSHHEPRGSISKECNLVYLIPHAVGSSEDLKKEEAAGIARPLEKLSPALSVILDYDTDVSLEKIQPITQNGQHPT

This test addresses D(1A) dopamine receptor (Homo sapiens) (UniProt P21728). As to the kind of experiment: HTS Assay for Allosteric Agonists of the Human D1 Dopamine Receptor: Primary Screen for Potentiators (AID 488982). The settings on record: HEK293 T-REx D1 inducible cells, calcium flux, kinetic fluorescence; series mostly up to 8.37 µM. The text has this: Dopamine receptors (DARs) are involved in the etiology and/or therapy of a number of neuropsychiatric and endocrine disorders. For instance, all receptor-based antiparkinsonian drugs work via stimulating the […] DAR subtype whereas all FDA-approved antipsychotic agents are antagonists of this receptor. […] There are three different types of allosteric modulators that we are seeking, two of which will stimulate or augment receptor signaling, allosteric agonists and potentiators, while the third, allosteric antagonists, will attenuate receptor signaling. The present primary screening assay measures compound agonism by tracking calcium flux in a […], inducible Hek293 Trex D1 cell line.
Freshly passaged cells are plated in 1536 well black, clear bottom plates at a density of 4000 cells/well in 3 ul of complete media containing 1x tetracycline inducer. After an overnight incubation at 30 C in 5% CO2, cells are loaded with 2 ul of the no wash Calcium Assay Kit (ABD Bioquest) and incubated at room temperature for 30 to 90 minutes. A 10 cycle (1 second/cycle) baseline measurement is taken and then the FDSS online 1536 pintool delivers 23 nl of compound library (as well as dopamine controls) to the plate. The plate is measured for kinetically at 1 cycle/sec for 180 seconds and is considered to be the agonist portion of the assay (eg, compounds which activate a positive calcium response during this portion are flagged as potential agonists). Following the 180 second read, 1 ul of an EC20 of dopamine is delivered by an onboard pipette head. Measurements are taken kinetically for an additional 180 seconds.
For the compound `CNc1ncnc2c1ncn2[C@@H]1O[C@H](CO)[C@@H](O)[C@H]1O`, the Potency result is “inactive”.
Then `COc1ccc2c(c1)CCC1C2CC[C@@]2(C)C1CC[C@@H]2NCCCCCCN1C(=O)CCC1=O` (stereo not given in full), with “inactive”; and `OC[C@H]1O[C@@H](n2cnc3c(NC4CCCC4)ncnc32)[C@H](O)[C@@H]1O`, with “inactive”.
With `C[C@@H](CN1CCC(Cc2ccccc2)CC1)[C@@H](O)c1ccc(O)cc1` the entry was “inactive”; with `NCCCCC(=O)O`, “inactive”; with `CSc1ccccc1N1CCN(CCCCCC(=O)NC2CCCc3ccccc32)CC1` (stereo not given), “inactive”.
Then `Nc1nc(Nc2ccccc2)nc2c1ncn2[C@@H]1O[C@H](CO)[C@@H](O)[C@H]1O`, with “inactive”; and `O=c1[nH]c2cc([N+](=O)[O-])c([N+](=O)[O-])cc2[nH]c1=O`, with “inactive”.
For the compound `COc1ccc(/C=C/C(=O)Nc2ccccc2C(=O)O)cc1OC`, the Potency result was “inactive”.
As to `CC1OC1P(=O)(O)O` (stereo not given), the Potency entry is “inactive”.
With `COc1cccc(C(=O)NCCN2CCN(c3ccc(Cl)cc3)CC2)c1` the entry was “inactive”.
With `CN1CCc2cc(NC(=O)Nc3cccnc3)ccc21` the entry was “inactive”.
Take `Ic1ccc(N2CCN(Cc3c[nH]c4ncccc34)CC2)cc1`: the Potency entry is “inactive”.
With `N.N.N.N.N.N.N.N.N.N.N.N.N.N.O.O.[Ru+4].[Ru+5].[Ru+5]` the entry was “inactive”; with `c1cnc2c(c1)ccc1cccnc12`, “inactive”; with `COc1cc2nc(N3CCN(C(=O)OCc4ccccc4)C(C(=O)NC(C)(C)C)C3)nc(N)c2cc1OC` (stereo not given), “inactive”.
Then `Nc1ncnc2c1c(I)cn2[C@@H]1C[C@H](N)[C@@H](O)[C@H]1O`, with “inactive”.
For the compound `CC(N)C(=O)OC(C)(C)Cc1ccc(Cl)cc1` (stereo not given), the Potency result was “inactive”.
Then `NC(=O)C(=O)O`, with “inactive”; and `Nc1nc(Cl)nc2c1ncn2[C@@H]1O[C@H](COP(=O)(O)OP(=O)(O)OP(=O)(O)O)[C@@H](O)[C@H]1O`, with “inactive”.
Then `Nc1nc(Cl)nc2c1ncn2[C@@H]1O[C@H](CO)[C@@H](O)[C@H]1O`, with “inactive”; and `NS(=O)(=O)C#Cc1ccccc1`, with “inactive”; and `CCC1C(=O)OCC1Cc1cncn1C` (stereo not given), with “inactive”.
Take `Brc1c(Br)c(Br)c2n[nH]nc2c1Br`: the Potency entry was “inactive”.
Take `COc1ccc(NC(=O)/C=C/c2ccc(Cl)cc2)cc1`: the Potency result is “inactive”.
Consider `OCC1O[C@H]([S-])[C@H](O)[C@@H](O)[C@@H]1O.[Au+]` (stereo not given in full), for which the Potency entry is “inactive”.
Then `O=c1[nH]c2cc(Cl)c(Cl)cc2[nH]c1=O`, with “inactive”.
With `N#C/C(=C\c1ccc(O)c(O)c1)C(=O)NCc1ccccc1` the entry was “inactive”; with `NC[C@@H]1O[C@H](C23CC4CC(CC(C4)C2)C3)Cc2c1ccc(O)c2O`, “inactive”.
Turning to `O=[N+]([O-])c1ccc(CSc2ncnc3c2ncn3[C@@H]2O[C@H](CO)[C@@H](O)[C@H]2O)cc1`, the Potency result was “inactive”.
With `N#C/C(=C\c1ccc(-c2cc(Cl)ccc2Cl)o1)C(=O)Nc1cccc2ncccc12`, the Potency entry was “inactive”.
Then `NCCNC(=O)c1ncsc1-c1cccc(F)c1`, with “inactive”; and `NCC1OC(O[C@H]2[C@H](O)[C@@H](OC3C(O)C(N)CC(N)C3OC3OC(CO)C(O)C(O)C3N)O[C@@H]2CO)C(N)C(O)C1O` (stereo not given in full), with “inactive”; and `CC1CN(S(=O)(=O)c2cccc3cnccc23)CCN1` (stereo not given), with “inactive”.
Take `CCCCN1CCC(n2c(=O)[nH]c3ccccc32)CC1`: the Potency entry was “inactive”.
In the case of `Cc1cc(NC2CCCCC2)nc(-n2nc(C)cc2C)n1`, the Potency entry is “inactive”.
For `CC(C)NCC(O)COc1cccc2ccccc12` (stereo not given), the Potency entry is “inactive”.
With `NO` the entry was “inactive”; with `CN1CCc2ccccc2Cc2[nH]c3ccccc3c2CC1`, “inactive”; with `CCc1c(C(=O)NCCc2ccc(N3CCCCC3)cc2)[nH]c2ccc(Cl)cc12`, “inactive”.
